Six1-Eya2 inh = Six1/Eya2 interaction inhibition; activity change, % (no concentration beside the values); 360,000 compounds, 0.56% hits; AlphaScreen GST-Six1/His-Eya2 binding, biochemical; active compounds read low; AID 651725; Q15475+O00167; in the data active = activity change below about -65%; inconclusive = mostly about -30% to -63%
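Compounds are tested against tagged Six1 and Eya2 proteins bridged by glutathione donor and nickel acceptor beads; after a one-hour incubation at 37 °C without light, AlphaScreen emission is recorded.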
DT40 TDP1 CPT = DT40-hTDP1 cell growth loss with CPT | Potency, µM (highest dose often 46.2 µM), for inactives: at the top dose activity change, negative = growth inhibition, most hits filed as inhibitors | AID 686979 | 420,000 compounds, 12% hits | chicken DT40 Tdp1-/-;hTDP1 cells + 20 nM CPT, ATP luminescence, 48 h; note: potency is the fitted concentration of half-maximal effect; nearly all actives have a fitted effect of over 55% in size
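Chicken DT40 Tdp1-/- cells stably complemented with human TDP1 were seeded at 400 cells/well in medium containing 20 nM camptothecin, exposed to pin-transferred compounds, and grown at 37 °C for at least 48 hr. Viability was read as ATP luminescence.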
IL-1B inflam inh = inhibitors of inflammasome signaling (IL-1 beta secretion) | THP-1 LPS/ATP IL-1B secretion, AlphaLISA, 16 h; active compounds read low | activity change, % at 57.5 µM | 360,000 compounds, 4.7% hits | AID 743279; in the data active = activity change below about -50%; inconclusive = mostly about -30% to -49%
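Secreted IL-1B measured by AlphaLISA bead assay after 16 h compound exposure of THP-1 cells; compounds (final up to 57.5 uM) added 1 h before LPS (250 ng/mL) and ATP (1.25 mM) stimulation; lower signal means less secretion.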
TDP1 block = inhibitors of human tyrosyl-DNA phosphodiesterase TDP1. Potency, µM (highest dose often 130 µM), without a hit: top-dose activity change, negative = inhibition, actives largely listed as inhibitors. 350,000 compounds, 0.28% hits. recombinant TDP1, AlphaScreen DNA substrate cleavage; note: potency is the fitted concentration of half-maximal effect; nearly all actives have a fitted effect of over 40% in size
Target sequence (Q9NUW8 whole entry, looked up): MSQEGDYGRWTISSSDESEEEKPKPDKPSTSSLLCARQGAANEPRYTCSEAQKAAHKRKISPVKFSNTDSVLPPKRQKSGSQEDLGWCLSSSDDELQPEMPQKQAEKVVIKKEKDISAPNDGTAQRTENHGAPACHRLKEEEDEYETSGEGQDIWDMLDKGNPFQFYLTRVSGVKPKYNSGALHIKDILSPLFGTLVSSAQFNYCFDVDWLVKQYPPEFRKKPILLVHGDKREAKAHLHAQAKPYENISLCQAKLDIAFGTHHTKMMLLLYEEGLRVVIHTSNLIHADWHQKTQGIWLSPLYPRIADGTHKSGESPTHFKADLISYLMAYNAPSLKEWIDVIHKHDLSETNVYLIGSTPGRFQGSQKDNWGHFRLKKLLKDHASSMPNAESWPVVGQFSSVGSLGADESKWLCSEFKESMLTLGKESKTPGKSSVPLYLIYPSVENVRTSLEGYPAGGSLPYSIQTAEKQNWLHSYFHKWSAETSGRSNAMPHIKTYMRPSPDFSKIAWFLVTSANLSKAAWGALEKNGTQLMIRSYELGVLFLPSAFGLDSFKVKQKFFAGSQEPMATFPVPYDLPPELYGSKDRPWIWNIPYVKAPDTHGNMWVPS
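Tdp1 1 nM final; 15 min RT w/ cpd; substrate 15 nM, 5 min; beads 10 ug/ml, 10 min; AlphaScreen read. Neg ctrl: no enzyme.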
DT40 TDP1 no CPT = qHTS for Inhibitors of human tyrosyl-DNA phosphodiesterase 1 (TDP1): qHTS in cells in absence of CPT; DT40 Tdp1-/- hTDP1 cells, no CPT, ATP luminescence, 48 h; Potency, µM (series often up to 46.2 µM), inactives show at the highest dose activity change, negative = growth inhibition, hits mostly inhibitors; 420,000 compounds, 15% hits; AID 686978, 2013; note: potency is the fitted concentration of half-maximal effect; nearly all actives have a fitted effect of over 55% in size
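Growth of hTDP1-complemented DT40 Tdp1-knockout cells is measured by ATP luminescence after at least 48 hr compound exposure at 37 °C, with DMSO substituting for the 20 nM CPT used in the parallel screen.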
CtBP-E1A blk = blocks the CtBP interaction with E1A | AlphaScreen GST-E1A/His-CtBP binding, 1536-well; active compounds read low | activity change, % (concentration not given with the values) | 340,000 compounds, 0.49% hits | AID 651724; in the data active = activity change below about -65%; inconclusive = mostly about -30% to -63%
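Homogeneous bead-based format: GST-tagged E1A captured on glutathione donor beads, His-tagged CtBP on nickel acceptor beads; compounds precede bead addition by 2 h at 37 °C.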
Active calls of the source: *; i = inactive; u = inconclusive; x = no result shown; [ ] = remark or other dose. In the library only some 18% were active in any assay of this set; here they are far more common. Unless noted, calls come from the whole dose curve; as a rule, active = well fitted curve in the direction sought with a large enough effect; inconclusive = small, poorly fitted or top-dose-only effect, or another doubt; inactive = no such curve, though single readings can be large; an effect the other way counts as inactive or inconclusive. % is set by controls: 0 for no effect and ±100 for the full control effect.

SMILES	Six1-Eya2 inh	DT40 TDP1 CPT	IL-1B inflam inh	TDP1 block	DT40 TDP1 no CPT	CtBP-E1A blk
Cc1c(C(=O)NCCc2ccc(Cl)cc2)cccc1-n1cnc2cccnc21	x	14.6µM*	x	2.8%	13µM*	x
Cc1cc(C(=O)N2CCN(c3ncccc3C#N)CC2)no1	-9.8	6.3%	-19.6	u	-5.5%	3.9
CC(C)c1ccc(NC(=O)CN2C(=O)C3(SCC(=O)N3c3ccc(F)cc3)c3ccccc32)cc1 (stereo not drawn)	x	u	x	6.3%	u	x
COc1cc(C2/C(=C(\O)c3ccc4c(c3)CC(C)O4)C(=O)C(=O)N2CCN2CCOCC2)cc(OC)c1OC (stereo not drawn)	17.0	-16.3%	i	5.0%	-3.9%	-14.4
O=S(=O)(NCc1cccs1)c1ccc(Br)s1	x	x	x	0.5%	x	x
CCOC(=O)N1CCc2c(sc(NCc3ccc(N(C)C)cc3)c2C(=O)Nc2ccc(OC)cc2)C1	x	20.6µM*	x	15.6%	u	x
Cc1cc(C)n2nc(C(=O)N3CCCC(CNS(=O)(=O)c4cccs4)C3)cc2n1 (stereo not drawn)	6.8	-11.6%	6.0	3.6%	-28.3%	-12.5
CN(C(=O)COC(=O)c1cnc(Cl)c(Cl)c1)C1CCCCC1	-5.5	-28.2%	-96.2*	0.5%	-26.4%	-11.2
CCOC(=O)Cc1ccc(Nc2nc3cc(-c4sccc4C)sc3c(=O)n2C)cc1	1.8	2.91µM*	0.0	x	3.66µM*	1.2
Cc1ccccc1OCC(O)Cn1c(Br)nc2c1c(=O)[nH]c(=O)n2C (stereo not drawn)	7.3	13µM*	42.8	8.9%	u	-6.9
O=c1[nH]c(-c2ccncc2)nc2ccccc12	-0.1	20.6µM*	17.3	1.0%	u	-8.1
O=C(Nc1cccc(F)c1)NC1CCN(Cc2ccccc2)CC1	-1.2	-29.3%	-10.2	-2.6%	u	x
CS(=O)(=O)Nc1ccccc1C(=O)OCC(=O)NCc1cccs1	1.8	-17.9%	15.1	0.1%	-9.2%	-0.2
CCC(=O)NC(c1cccs1)c1cc(Cl)c2cccnc2c1O (stereo not drawn)	-89.2*	4.61µM*	65.8	1.5%	3.26µM*	x
CCN(CC)S(=O)(=O)c1cccc(-c2nnc(SCC#N)n2Cc2ccccc2)c1	-2.4	u	13.9	10.4%	u	-0.6
CN(C)c1ccc(C=O)c(O)c1	x	0.2%	x	x	-2.5%	x
CCCNC(=O)C1(C)CCCN(Cc2cc(-c3ccccc3)nn2C)C1 (stereo not drawn)	-13.5	u	-7.6	x	16.4µM*	-16.7
CCSc1nc2c(c(=O)[nH]c(=O)n2C)n1CC(O)COc1ccccc1C (stereo not drawn)	-0.1	14.6µM*	41.9	5.2%	u	2.8
CC(=O)Nc1sc(N/N=C/c2ccccc2)nc1-c1ccc(C)cc1	-1.1	u	-90.2*	10.7%	u	-3.9
COc1ccc2c(c1)c1ncn(Cc3ccc(F)cc3)c(=O)c1n2C	-8.5	-19.2%	22.1	x	-29.4%	-1.8
COC(=O)CSc1nc(SCc2ccc(C)cc2)nc2c1CCCC2	38.7	-11.8%	17.7	x	-4.2%	13.1
O=C(Cn1c(=O)n(CCCS(=O)(=O)C2CCCCC2)c(=O)c2ccccc21)Nc1ccccc1F	x	-30.0%	x	-2.5%	-9.0%	x
Cc1cc(N2CCN(C(=O)c3cccs3)CC2)c(F)cc1[N+](=O)[O-]	-9.4	10.3µM*	-5.2	x	5.17µM*	-7.3
COC(=O)c1c(NC(=O)Cc2coc3cc(C)ccc23)sc2c1CCC2	x	-29.6%	x	1.2%	3.26µM*	x
CCCNC(=O)c1cc2c3ccccc3n(C)c2s1	-8.9	-3.7%	2.6	8.4%	-22.1%	-3.9
SMILES	Six1-Eya2 inh	DT40 TDP1 CPT	IL-1B inflam inh	TDP1 block	DT40 TDP1 no CPT	CtBP-E1A blk
COc1ccccc1-c1cncnc1NCCc1cnc[nH]1	x	u	x	9.7%[56.1 µM]	u	x
CC(C)Cn1c(-c2ccccc2Cl)nc2ccccc21	x	u	x	-2.5%	16.4µM*	x
CC(=O)N1c2ccc(C)cc2C(c2ccccc2)CC1C (stereo not drawn)	-3.2	u	-55.4*	x	u	-7.9
Cc1ccccc1OCC(O)Cn1c(NCc2ccccc2)nc2c1c(=O)[nH]c(=O)n2C (stereo not drawn)	8.7	u	35.8	-1.9%	-23.1%	-12.1
c1ccc2c(c1)C1=NCCN1c1ccccc1-2	-25.5	2.91µM*	-105.4*	x	2.31µM*	-0.5
COc1ccc(S(=O)(=O)N2CCC(c3nnc(-c4ccccc4C)o3)CC2)c(OC)c1	x	8.2µM*	x	9.0%	6.51µM*	x
CC(=O)C(C(C)=O)C1(O)C(=O)c2ccccc2C1=O	0.0	25.9µM*	20.7	0.6%	23.1µM*	0.0
COc1ccccc1/C=C/C(=O)NCC(=O)N/N=C/c1ccc(C(=O)O)cc1	-2.4	-16.0%	10.4	1.0%[0.0935 µM]	-0.6%	1.9
O=C(CNC1CCCC1)Nc1ccc(S(=O)(=O)N2CCCCC2)cc1	1.1	-16.2%	-10.8	4.9%	u	1.8

Compound activity: PubChem BioAssay, National Center for Advancing Translational Sciences (NCATS)
